{"source": "PubChem BioAssay (Tox21)", "note": "Inconclusive results are not listed. Where a call stands in place of a potency, no number is given. Activity calls are given as the source filed them. The call rests on the fitted dose curve; in most records, active means well fitted inhibition curve with a large enough effect in the repeat runs; inconclusive means weak or mixed curves; inactive means no such curve, though single readings can be large or run the other way. Non-standard residues stand in square brackets, D forms with d. Residues, ends and D or L forms follow the SMILES beside them. *: point of attachment. Sta = CC(C)C[C@H](N)[C@@H](O)CC(=O)O; Isovaleryl = CC(C)CC(=O)*"}
{"target": "Cytochrome P450 2C19 (Homo sapiens) (UniProt P33261)", "sequence (P33261 whole entry, looked up)": "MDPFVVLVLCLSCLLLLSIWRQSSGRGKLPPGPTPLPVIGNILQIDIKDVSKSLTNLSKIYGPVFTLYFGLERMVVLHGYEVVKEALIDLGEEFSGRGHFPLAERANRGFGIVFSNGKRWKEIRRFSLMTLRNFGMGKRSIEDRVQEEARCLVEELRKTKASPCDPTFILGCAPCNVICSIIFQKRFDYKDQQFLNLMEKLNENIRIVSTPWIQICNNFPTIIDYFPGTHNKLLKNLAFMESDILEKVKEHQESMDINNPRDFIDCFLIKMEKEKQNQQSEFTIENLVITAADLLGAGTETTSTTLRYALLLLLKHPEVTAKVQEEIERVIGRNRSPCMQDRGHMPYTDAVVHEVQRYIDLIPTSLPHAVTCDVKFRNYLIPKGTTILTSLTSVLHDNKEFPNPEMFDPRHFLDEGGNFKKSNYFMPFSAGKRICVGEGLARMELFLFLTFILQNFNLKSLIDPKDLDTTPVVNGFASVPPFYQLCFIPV", "assay": "Cytochrome P450 Family 2 Subfamily C Member 19 (CYP2C19) small molecule antagonists: luciferase reporter qHTS assay (AID 1671197); further: nearly all actives have a fitted effect of over 65% in size; further: potency means the concentration at half of the fitted maximal effect", "conditions": "P450-Glo CYP2C19 enzyme, luciferin luminescence, 1 h; series mostly up to 115 µM", "text": "National Center for Advancing Translational Sciences [NCATS]\nU.S. Environmental Protection Agency [EPA]\nNational Institutes of Environmental Health Sciences [NIEHS]\nNational Toxicology Program [NTP]\nU.S. Food and Drug Administration [FDA]\nCytochrome P450 (CYP) enzymes are membrane-bound hemeproteins that play a key role in metabolism of drugs and xenobiotics. Evaluation of the effect of chemicals on CYP isozymes is useful to minimize the adverse drug reactions and toxicities in drug development process. Tox21 chemicals were tested for their effect on CYP enzyme activities by using P450-Glo (TM) screening systems (Promega Corporation, Madison, WI). These systems provide a luminescent method containing proluciferin substrates and are converted to luciferin products by CYP isozymes. The luciferin products formed are detected with a luciferin detection reagent, and the amount of light produced is proportional to CYP activity. P450-Glo (TM) CYP2C19 screening system (Catalog. No. V9880) was used to detect the compounds that interfere in CYP2C19 activity. The positive control compound used for CYP2C19 assay is ketoconazole (Sigma-Aldrich, St. Louis, MO).\nTox21 Assay Protocol Summary:\nTwo ul of enzyme-substrate mix was dispensed into medium binding white/solid 1536-well plates (Greiner Bio-One North America Inc., Monroe, NC) using a BioRaptr Flying Reagent Dispenser (FRD, Beckman Coulter, Brea, CA). Compounds dissolved in DMSO and positive control (ketoconazole) were transferred to the assay plates at 23 nl using a Pintool station (Wako, San Diego, CA). The assay plates were incubated at room temperature for 10 min. Then 2 ul of NADPH regeneration solution was added to each well of the assay plates using an FRD and incubated at 37C for 1 h. The reaction was stopped by adding 4 ul of detection reagent using an FRD and after 20 min incubation at room temperature the luminescence signal was measured using a ViewLux plate reader (Perkin Elmer, Shelton, CT). Data were expressed as relative luminescence units."}
{"compound": "CC(=O)c1c(C)cc(C(C)(C)C)cc1C", "Potency": "71 µM (active)"}
{"compound": "CC(=O)O[C@@H]1CC2C3CCc4cc(OC(=O)c5ccccc5)ccc4C3CCC2(C)[C@H]1OC(C)=O", "note": "(stereo not given in full)", "Potency": "inactive"}
{"compound": "CC(C)CC(=O)N[C@H](C(=O)N[C@H](C(=O)N[C@@H](CC(C)C)[C@@H](O)CC(=O)N[C@@H](C)C(=O)N[C@@H](CC(C)C)[C@@H](O)CC(=O)O)C(C)C)C(C)C", "note": "(Isovaleryl-VV[Sta]A[Sta]-OH)", "Potency": "inactive"}
{"compound": "CCCCCC(CC)OC(=O)CCCOc1ccc(Cl)cc1Cl", "note": "(stereo not given)", "Potency": "35.5 µM (active)"}
{"compound": "CC(=O)OCC(=O)[C@@]1(O)CC[C@H]2[C@@H]3CCC4=CC(=O)C=C[C@]4(C)[C@H]3[C@@H](O)C[C@@]21C", "Potency": "inactive"}
{"compound": "CC12CCCC=C1C(=O)OC2=O", "note": "(stereo not given)", "Potency": "inactive"}
{"compound": "CC(O)CCCCn1c(=O)c2c(ncn2C)n(C)c1=O", "note": "(stereo not given)", "Potency": "inactive"}
{"compound": "CCCCCCCCCCCCCCBr", "Potency": "inactive"}
{"compound": "BrCCOc1ccccc1", "Potency": "89.6 µM (active)"}
{"compound": "CCCCCCCCCCCCCC(=O)OCC", "Potency": "inactive"}
{"compound": "CCC(C)c1nccnc1OC", "note": "(stereo not given)", "Potency": "inactive"}
{"compound": "Cc1cc(O)c(Cl)cc1C", "Potency": "71 µM (active)"}
{"compound": "CC(C)OC(=O)C(C(=O)OC(C)C)=C1SC=CS1", "Potency": "34.7 µM (active)"}
{"compound": "CCCc1ncc(C(=O)O)s1", "Potency": "inactive"}
{"compound": "Nc1ccc(C(=O)NCC(=O)O)cc1", "Potency": "inactive"}
{"compound": "CC(C)(C)c1ccc(C(=O)CCCCl)cc1", "Potency": "inactive"}
{"compound": "COC(=O)C(c1ccccc1Cl)N1CCc2sccc2C1", "note": "(stereo not given)", "Potency": "0.871 µM (active)"}
{"compound": "CCCCCCCCCCCBr", "Potency": "inactive"}
{"compound": "CCCCCCCCC1CO1", "note": "(stereo not given)", "Potency": "inactive"}
{"compound": "NC[C@H]1O[C@H](O[C@H]2[C@H](O)[C@@H](O[C@H]3O[C@H](CO)[C@@H](O)[C@H](N)[C@H]3O)[C@H](N)C[C@@H]2N)[C@H](N)[C@@H](O)[C@@H]1O", "activity change, negative = inhibition": "39.5% [at 23.6 µM] (inactive)"}
{"compound": "COC(=O)c1cc(Cl)c(NC(C)=O)cc1OC", "Potency": "inactive"}
{"compound": "CC(C)C(C)C", "Potency": "inactive"}
{"compound": "CC(CC(=O)Cl)CC(C)(C)C", "note": "(stereo not given)", "Potency": "80.2 µM (active)"}
{"compound": "CC(C)(C)C(=O)CC(=O)C(C)(C)C", "Potency": "inactive"}
{"compound": "CCc1ncc(C)[nH]1", "Potency": "inactive"}
{"compound": "c1cc2ccc3ccc4ccc5cccc6c(c1)c2c3c4c56", "activity change, negative = inhibition": "-3.91% [at 4.07 µM] (inactive)"}
{"compound": "COC(=O)c1ccc(C(=O)O)cc1", "Potency": "inactive"}
{"compound": "CCOC(=O)[C@H](CCc1ccccc1)N[C@H]1CS[C@H](c2cccs2)CN(CC(=O)O)C1=O", "Potency": "inactive"}
{"compound": "CSC(=O)c1cccc2nnsc12", "Potency": "12.6 µM (active)"}
{"compound": "CCCCCCCCS(=O)(=O)O", "Potency": "inactive"}
{"compound": "CC(C)(C)OC=O", "Potency": "inactive"}
{"compound": "N#CC1(N)CCCCC1", "Potency": "inactive"}
{"compound": "Cc1nnc(C(=O)NC(C)(C)c2nc(C(=O)NCc3ccc(F)cc3)c(O)c(=O)n2C)o1", "Potency": "inactive"}
{"compound": "CC[N+](C)(CC)CC", "Potency": "inactive"}
{"compound": "CC/C=C/CCCCCCCCCCOC(C)=O", "Potency": "inactive"}
{"compound": "O=P(O)(O)C(O)(Cc1cccnc1)P(=O)(O)O", "Potency": "inactive"}
{"compound": "CCCCCCCC(=O)N(C)C", "Potency": "inactive"}
{"compound": "c1coc(Cn2cccc2)c1", "Potency": "inactive"}
{"compound": "CCOCCOCCOC(C)=O", "Potency": "inactive"}
{"compound": "CC(O)C(CO)C(C)O", "note": "(stereo not given)", "Potency": "80.6 µM (active)"}
